Measured values published in PubChem BioAssay (Tox21).
Inconclusive results are not listed. The source made the active and inactive calls. Calls follow the shape of the dose curve; as a rule, active = well fitted cell-killing curve with a large enough effect in the repeat runs; inconclusive = weak or mixed curves; inactive = flat fitted curve, though single readings scatter.

Assay: qHTS assay to identify small molecule antagonists of the estrogen receptor beta (ER-beta) signaling pathway - cell viability counter screen (AID 1259382); also: nearly all actives have a fitted effect of over 55% in size
Conditions: ER-beta-UAS-bla HEK293T viability, CellTiter-Glo luminescence, 16 h; series mostly up to 92.4 µM; activity change, negative = cytotoxicity: at the top concentration
Source text: U.S. Tox21 Program National Center for Advancing Translational Sciences [NCATS] NIH Chemical Genomics Center [NCGC] U.S. Environmental Protection Agency [EPA] National Institutes of Environmental Health Sciences [NIEHS] National Toxicology Program [NTP] U.S. Food and Drug Administration [FDA] Tox21 Assay Overview: Estrogen receptor (ER), a nuclear hormone receptor, plays an important role in development, metabolic homeostasis and reproduction. Two subtypes of ER, ER-alpha and ER-beta, have similar expression patterns with some uniqueness in both types. Endocrine disrupting chemicals (EDCs) and their interactions with steroid hormone receptors like ER causes disruption of normal endocrine function. To identify the compounds that inhibit ER signaling, an ER-beta-UAS-bla GripTite cell line (Life Technologies, Madison, WI, USA) containing a beta-lactamase reporter gene under the control of an UAS response element was used to screen Tox21 10K compound library. The cytotoxicity of the Tox21 compound library against the ER-beta-bla cell line was tested in parallel by measuring the cell viability using CellTiter-Glo assay in the same wells.
Tox21 Assay Protocol Summary: ER-beta-UAS-bla HEK293T cells were dispensed at 2,000 cells/4 uL of assay medium containing 2% charcoal stripped FBS per well into black wall/clear-bottom 1536-well plates using a Multidrop Combi (ThermoFisher Scientific, Waltham, MA) dispenser. After the assay plates were incubated at a 37C and 5% CO2 for 6 hr, 23 nL of compounds dissolved in DMSO, positive controls or DMSO only was transferred to the assay plate by a Pintool station (Kalypsys, San Diego, CA), followed by addition of 1 uL (1nM as final concentration) of 17-beta-estradiol (E2) in assay medium using a Flying Reagent Dispenser (FRD, Aurora Discovery, San Diego, CA). The plates were incubated at 37C and 5% CO2 for 16 hr. Then 1 uL of LiveBLAzer B/G FRET substrate was added using a Flying Reagent Dispenser, the plates were incubated at room temperature for 2 hours, and fluorescence intensity was measured by an Envision plate reader (PerkinElmer, Shelton, CT). For cell viability readout that measures cytotoxicity, 4 uL/well of CellTiter-Glo reagent was added into the assay plates using a FRD. After 30 min incubation at room temperature, the luminescence intensity in the plates was measured using a ViewLux (PerkinElmer) plate reader.
% is scaled to controls: 0 for no effect and ±100 for the full control effect.

Row | Compound | activity change, negative = cytotoxicity
1 | CCCCOCCOC(=O)CCCCCCCCC(=O)OCCOCCCC | 3.9% (inactive)
2 | CCN(CC#N)c1cccc(C)c1 | -0.994% (inactive)
3 | O=C(CO)[C@@H](O)[C@H](O)[C@H](O)CO | 3.25% (inactive)
4 | CCC(C)(CCCC(C)C)OC(C)=O (stereo not given) | -1.21% (inactive)
5 | CC(C)(C#N)Nc1nc(Cl)nc(NC2CC2)n1 | -3.82% (inactive)
6 | CCN[C@@H]1C[C@H](N)[C@@H](OC2OC(CN)=CCC2N)[C@H](O)[C@H]1O[C@H]1OC[C@](C)(O)[C@H](NC)[C@H]1O (stereo not given in full) | 16.4% [at 0.349 µM] (inactive)
7 | CN1C(C)(C)CC(O)CC1(C)C | 1.55% (inactive)
8 | CC12CCC(C(=O)C1=O)C2(C)C (stereo not given) | 6.38% (inactive)
9 | COc1cc(C(=O)OC(COCCC(C)C)CN2CCOCC2)cc(OC)c1OC (stereo not given) | 0.739% [at 42.5 µM] (inactive)
10 | COC(=O)C1=C(C)NC(C)=C(C(=O)OC(C)C)C1c1cccc2nonc12 (stereo not given) | 2.36% [at 42.5 µM] (inactive)
11 | CCO[Si](OCC)(OCC)c1ccccc1 | 2.62% (inactive)
12 | O=C1CCCCCCCCCCCCCCO1 | 6.5% (inactive)
13 | C[N+]12CCC(CC1)C(OC(=O)C(O)(c1ccccc1)c1ccccc1)C2 (stereo not given) | 12% [at 42.5 µM] (inactive)
14 | CC(C)C(=O)OC(=O)C(C)C | 2.83% (inactive)
15 | C[N+]1(CC2COC(c3ccccc3)(c3ccccc3)O2)CCCCC1 (stereo not given) | 0.56% [at 19 µM] (inactive)
16 | Cc1ccc(-c2ccccc2C#N)cc1 | 0.558% [at 42.5 µM] (inactive)
17 | Clc1cc(Cl)cc(Cl)c1 | -0.0878% (inactive)
18 | O=Cc1cccc(Br)c1 | -11.2% (inactive)
19 | CC(C)(CCC(=O)O)C(=O)O | 3.09% (inactive)
20 | c1ccc(CCc2ccccc2)cc1 | 4.88% (inactive)

Row | Compound | activity change, negative = cytotoxicity
21 | Clc1cc(Cl)c(Cl)nc1Cl | 8.13% (inactive)
22 | CCCCOCCOC(=O)COc1cc(Cl)c(Cl)cc1Cl | 9.87% (inactive)
23 | O=[N+]([O-])c1ccc(/C=N\O)o1 | 2.08% [at 42.5 µM] (inactive)
24 | COC(=O)Nc1ccc(Cl)c(Cl)c1 | 4.82% (inactive)
25 | C[C@H]1C[C@H]2[C@@H]3CCC4=CC(=O)C=C[C@]4(C)[C@H]3C(=O)C[C@]2(C)[C@@]1(O)C(=O)CO | 11.3% [at 42.5 µM] (inactive)
26 | CCCCCCC#CC(=O)OC | 0.684% (inactive)
27 | C=CC(=O)OCCCl | -7.1% (inactive)
28 | COc1ccccc1OCC1CNC(=O)O1 (stereo not given) | -0.582% [at 42.5 µM] (inactive)
29 | NC(=O)N[C@@H](CCC(=O)O)C(=O)O | 1.59% [at 42.5 µM] (inactive)
30 | CC1=NN(c2cccc(S(=O)(=O)O)c2)C(=O)C1 | -21.3% (inactive)
31 | CO[C@@]1(NC(=O)C(C(=O)O)c2ccc(O)cc2)C(=O)N2C(C(=O)O)=C(CSc3nnnn3C)CO[C@@H]21 (stereo not given in full) | 9.09% [at 42.5 µM] (inactive)
32 | COc1cccc(OC)c1C(=O)N[C@@H]1C(=O)N2[C@@H]1SC(C)(C)[C@@H]2C(=O)O | 8.6% [at 42.5 µM] (inactive)
33 | CC(COc1ccccc1)NN (stereo not given) | -0.0007% [at 42.5 µM] (inactive)
34 | CC1=NS(=O)(=O)c2cc(Cl)ccc2N1 | -3.87% [at 42.5 µM] (inactive)
35 | CCCCCCCCCCCCCCC(=O)O | -6.54% (inactive)
36 | CCN[C@H]1C[C@H](C)S(=O)(=O)c2sc(S(N)(=O)=O)cc21 | 2.02% [at 42.5 µM] (inactive)
37 | NC(=O)N1c2ccccc2CC(=O)c2ccccc21 | 5.56% [at 42.5 µM] (inactive)
38 | CC(C)C1CCC(O)CC1 (stereo not given) | -1.31% (inactive)
39 | CCCCCCCCCC[N+](C)(C)[O-] | 4.58% (inactive)
40 | COc1ccc2cc1Oc1cc3c(cc1OC)CC[N+](C)(C)[C@H]3Cc1ccc(cc1)Oc1c(OC)c(OC)cc3c1[C@@H](C2)[N+](C)(C)CC3 | 4.06% [at 42.5 µM] (inactive)
